# Assay results published in PubChem BioAssay AID1508600 (Functional Genomics Laboratory (NCATS/FGL), 2020).
# Out of some 53,000 sequences screened, about 3,700 (7%) were called active. The full list was thinned out, with actives kept by preference. Unmarked numbers belong to inactive results.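 The calls were made as follows: active = gene knockdowns whose robust z-score for IL-1 alpha signal is at least 2 or at most -2, so actives lie on both sides; inactive = the rest.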
# Test: Components of the Cytosolic LPS Sensing Pathway: Gene Identification via Genome-wide siRNA Screen;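 also: robust z of the log signal after scaling to non-targeting control siRNA wells of the plate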
# Conditions: RAW264.7 macrophages, IL-1a HTRF, actives lie on both sides, screened at 100 nM (by protocol), cells primed 5 h with Pam3CSK4 first
# In short: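 RAW264.7; siRNA 100 nM final, RNAiMAX, 48h 37 degrees C; Pam3CSK4 5 h; LipidA + TransIT-TKO 24 h; IL-1a HTRF; CellTiter-Glo viability; robust z vs negative-control median.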
row,Sequence,z-score
1,GGCUCCAAGGGAUUUGGUUTT against Rbfox1,2.77 (active)
2,GGUUCUCAUCAUUUCAACUTT against Sh3bgrl,-1.61
3,CCUUAUGAAUCCCGAGUACTT against Bmp6,-0.0506
4,GGGCCACAGCUUAAUACUGTT against Ptov1,3.28 (active)
5,GGAGAAAGCCUUCCUUAGUTT against Trpc5,-0.115
6,GGUUUCUGGCUUUCCGUAGTT against Erf,-0.0549
7,GGUAAAAACUUUCCUUUAGTT against Prph2,1.48
8,GCUCUGCUAUCGUGAUCUGTT against Kctd13,1.68
9,CCAUUAUGGACAAUAAGAGTT against Rnf8,0.396
10,GGCCGAAUCACAGAAACUCTT against Mrps18a,1.87
11,GACAUACCAGCCGUAUAACTT against Erh,-2.39 (active)
12,GGGUUUGAACUGGUGAUUGTT against Cenpp,-0.525
13,CGUCUACCCGGAAUUUCAGTT against Sdha,-1.42
14,GGUUACCUCCACCAGAUCATT against Avpi1,-0.326
15,GCUCUCAGCAAAAACCGAGTT against Kif26b,2.98 (active)
16,AAUAAAAGUGUCCUCUGUGTT against Olfr242,0.202
17,GGGUAUUGGUUUUAGAGCATT against Emd,0.37
18,CCACUCAAGCGGUAAGGAUTT against Slc22a1,4.16 (active)
19,CGGAGCCAAAUACGAAGGGTT against Jph3,-0.548
20,GCUGAUUCCGUGUCCCAACTT against Gng2,3.42 (active)
21,GGAUGGAUUACUGAAAGUUTT against Wdr35,0.715
22,CCUCCUUUGGACAACGGGUTT against Cyp7a1,-1.34

row,Sequence,z-score
1,GGCUCUUCCAACAGUUCUUTT against Grk1,2.07 (active)
2,GGCUCUGUGACCAAGAUUUTT against Rtca,-1.48
3,GGAGAAAGACAACUUCCUATT against Clec7a,0.239
4,GGGUAUUUUCACUGAAAGUTT against Ltbp3,0.431
5,GGUGGAGAAACAAAUUAGUTT against Rab9,1.47
6,GGGAAAACAGGUACGACUGTT against Odf1,-0.743
7,CCGGUUGUUUUGAGUGUUGTT against Rad9b,1.09
8,CGUGGUUGUACAUAUUUGUTT against Trip10,0.39
9,GGAUGGACAUCCAAGCAGGTT against Fabp9,-1.97
10,GCUUCUGGUUUUCGGCUAUTT against Sfswap,0.427
11,CCGAAAUAAGGCUAGCUCATT against Rfx6,-0.282
12,GGUACUCUGUGGAUAUCCCTT against Rpl27,-0.224
13,GGAGCUGUCUCUACGAAACTT against Myoz3,1.27
14,GGGACAAGUGACUGAAUUGTT against Dio3,0.408
15,GGCCUUUUCCAUAAACUUUTT against Ddx60,0.873
16,GCAUUAAGCACGAGAAAAATT against Slc18a2,0.575
17,GGAGCACAGAAAACACAAGTT against Ncan,3.41 (active)
18,GGUACAUGAAGAAAAGUAATT against Lrrc19,-0.243
19,GCAGAAGCCUGUGGGAUCUTT against Tex43,-0.102
20,GGUUGAAGGCCAAUUCAAATT against Lrrc10,2.94 (active)
21,CCUUUAUUUCUGUGAAUCUTT against Olfr1467,0.631
22,GCUUCAGCUCUGAUUAACGTT against Alox8,-0.233

row,Sequence,z-score
1,GCCAACGAGAGUAAACACGTT against 5930403N24Rik,-0.0706
2,GGCCCUAGAUGAGCACAAATT against Kcnh3,2.48 (active)
3,GGAAAGAAGAAAUGAGAAGTT against Gm9871,-1.57
4,GGCCUAUCUUGUUUAUUUGTT against Tgtp1,-0.316
5,GGAAAACAAGGAACAUGCGTT against Scgb1b2,0.138
6,CGAUGGUGAUUCCCAUGUUTT against Olfr996,0.529
7,GGUAAUGUUCUCCUUUGAATT against Dok1,4.89 (active)
8,GCAACGGAGGGUCAUUUCATT against Wipf2,2.54 (active)
9,CGAUGAUCGGCUCAACAAGTT against Rplp2,-0.401
10,GGAACUUCAGAGUAAACCUTT against H2-T23,0.096
11,GCAAGAUUUAUCCCAGUCGTT against Rnf2,-1.83
12,GGCCAGACACAGGUAGACATT against B9d2,-1.85
13,GGUAAAAUCACUUCAGAUCTT against Phb,2.23 (active)
14,GGAGAAACAGAAGUAUUGATT against Nsa2,-0.559
15,GGACUUUGCCCUGGAUUCUTT against Cnot1,-0.216
16,GGAAAUAAACCACCUCUUCTT against Olfr437,2.36 (active)
17,CCCUAGUGAUAAGGAAUGCTT against Cxcl9,0.228
18,CCACAUCUCAUGUGAAACCTT against Olfr517,-0.927
19,GCAGUCUCACCUGAACAGATT against Eppin,0.43
20,GGUUCUUCGGCUUAUGUUGTT against Rgs7bp,0.537
21,GGUGAGUUAUAAAAGACCATT against Pex12,-0.0509
22,GGAGUCUUGCUCUAUAUAATT against Arpc5,1.26

row,Sequence,z-score
1,GGUCCUGGACAAAGUGUUUTT against Tubgcp5,2.48 (active)
2,GGAUGUUUGGACAAUCUAUTT against Itga4,0.634
3,CGGACUAUUGGAGACCAACTT against Gpsm2,2.16 (active)
4,GUCACUGAUACUCAAUAAATT against Vmn1r172,-1.45
5,CCGAGUAUAUCUAUAAUAGTT against Ear14,-0.607
6,CCAUUCCUUAAAAGAGCAUTT against Lce1g,1.07
7,CCUCAUCAAUCAGCCUAUGTT against Olfr1178,-1.83
8,GGGUGAUAAGCAGUUAUACTT against Wdr75,1.33
9,CCAUUGUAGUCAGUCAAAUTT against Pip,-0.498
10,GGCCUUACCAAAUGGAAGUTT against Ifih1,2.89 (active)
11,GGUUACCCAACUUGAAGGATT against Parp16,1.37
12,GCGAUAUGCCCUAACUGGATT against Mmp24,0.967
13,GCGAGAGCUAAAGUAAAAUTT against Egln1,-0.671
14,CGACCAGAGUGGAUACCUGTT against Ocm,1.98
15,GGCAUCACUGGUAAACAUUTT against Frzb,-0.196
16,GGACAACCAGCUCAUUGUGTT against Cd82,-1.09
17,GGACUCAUCUUUAUUAUUCTT against Olfr393,-0.324
18,GUCCCACUGUCCAGUUACATT against Gm9946,-0.565
19,GGAUCCUCGGACUAAAAGUTT against Pnma1,-0.228
20,GGUGUUGAGUGCACUACUGTT against Nckap5l,-2.2 (active)
21,GGCGACCACUUUGUCUACATT against Plekhg3,1.1
22,GGCAUGUGGUUGAAGGCCUTT against Fank1,-0.337

row,Sequence,z-score
1,GCUGGCUAGAAUCUUACCCTT against Aph1c,0.554
2,GCUUUAUCCACAGGUGCCATT against Olfr1350,-1.9
3,GGGUUUCCACAGACAAUGUTT against V1rg10,-0.837
4,GGUACUUUACACUGAACAATT against Serpinb13,2.91 (active)
5,GGUUGUCAUUCUUAUCCUUTT against Mageb1,0.57
6,GGAUGUGACUCAGAUUGGGTT against Tmem171,0.0209
7,GCGAUCCUCUCUACUUAACTT against Eno4,-1.49
8,GGGUGAGACUUUUAUUAUUTT against Epdr1,-0.468
9,GCCAAGCAUUAAGUGAUAATT against Setmar,2.7 (active)
10,CGGGAGUAUCUGCUUCAGUTT against Ndufb4,0.336
11,CCCACUCCGAUAUACUGCUTT against Olfr447,2.2 (active)
12,CGAAAACUUCAUAGCUACATT against Hmg20a,-1.95
13,GGUGGUCUACAGAAAAUUCTT against Ncf1,-0.908
14,GGAAUAAUUGGUGUUAAAGTT against Hnrnpk,0.346
15,GUUUGUGCUGUUAGGUUUUTT against Olfr1347,2.46 (active)
16,CCUGGACAUAACCAAUGUATT against Glrp1,1.5
17,CCAUUUAUUUGGACUUGUATT against Lig4,0.303
18,GGUAGAGAGCUCAACAGGGTT against Klrb1c,0.287
19,GCGAUCAGUACUGAAGGAATT against Siglecf,-1.27
20,CCUCAAUCAAAAUGUAAGUTT against Atp6v0a2,0.456
